An excerpt weighted towards active compounds, which were near 27% of everything screened.
CYP2C19 inhib = blockers of cytochrome P450 2C19 activity – biochemical, luminescence, ADME assay, primary screen. P33261. CYP2C19 Supersomes, luciferin-H EGE luminescence, 30 min. hit rate 21% among 96,000. inhibition, % at 5 µM;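 active = CYP2C19 inhibition above a set limit at 5 µM in the primary screen, cut at about 50% in these data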
Target sequence (P33261 whole entry, looked up): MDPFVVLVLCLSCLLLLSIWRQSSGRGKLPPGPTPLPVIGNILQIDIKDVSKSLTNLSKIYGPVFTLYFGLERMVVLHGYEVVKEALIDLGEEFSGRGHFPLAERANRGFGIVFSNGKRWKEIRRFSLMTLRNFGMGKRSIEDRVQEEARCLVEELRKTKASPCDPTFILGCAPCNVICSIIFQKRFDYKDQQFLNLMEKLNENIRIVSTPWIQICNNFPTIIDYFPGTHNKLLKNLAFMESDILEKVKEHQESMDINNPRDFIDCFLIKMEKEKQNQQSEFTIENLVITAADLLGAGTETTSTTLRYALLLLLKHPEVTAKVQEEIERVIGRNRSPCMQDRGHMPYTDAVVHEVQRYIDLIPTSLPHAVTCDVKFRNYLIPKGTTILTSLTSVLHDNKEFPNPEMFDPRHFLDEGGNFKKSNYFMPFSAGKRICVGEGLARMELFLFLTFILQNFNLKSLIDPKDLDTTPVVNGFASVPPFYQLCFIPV
CYP2C9 act = human CYP2C9 activators, primary screen, biochemical, luminescence | recombinant CYP2C9, luciferin-H conversion; active compounds read high; factor 1 = untreated enzyme, 0 = blocked | activation factor at 5 µM | hit rate 1.4% among 96,000 | AID 1024, 2008;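 active = activation factor of 2 or more for CYP2C9 at a 5 µM dose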
CYP2C9 inh = blockers of cytochrome P450 2C9 activity – biochemical, luminescence, ADME assay, primary screen. P11712. CYP2C9 Supersomes, luciferin-H conversion. inhibition, % at 5 µM. hit rate 20% among 96,000;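 active = blocking of liver enzyme CYP2C9 beyond about 50% at 5 µM, limit read from the data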
CYP2C19 activ = human CYP2C19 activators, primary screen, biochemical, luminescence | activation factor at 5 µM | recombinant CYP2C19, luciferin-H EGE luminescence; active compounds read high; 0 = fully inhibited enzyme, 1 = untreated enzyme | 96,000 tested, under 10 active | Cytochrome P450 2C19 (Homo sapiens), P33261;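 active = activation factor of at least 2 at 5 µM in the primary screen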
Cav3 T inh = Cav3.2 calcium influx blockers – cell-based, Fluo-4 calcium fluorescence, FDSS, MLSMR library, primary screen; hit rate 4% among 100,000; Cav3.2-expressing cells; active compounds read low; Voltage-dependent T-type calcium channel subunit alpha-1H (Homo sapiens), O95180; B-score at 10 µM;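 active = single-dose well whose peak fluorescence ratio is a statistical outlier from its plate by either plate-standardised score or position-corrected B-score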
Of the large screens only hits and unclear results are named; the others gave an inactive call.

CC1CC(C)CN(S(=O)(=O)c2ccc(C(=O)NCCCn3ccnc3)cc2)C1 (stereo not given)	CYP2C9 inh 90
CCOC(=O)c1cccc2c1-c1ccccc1/C2=N/O	CYP2C9 inh 66
CCOC(=O)c1c(C)oc2c(CN3CCN(C)CC3)c(Br)c(OC)c(O)c12	none
Cc1c(O)c(CN2CCCC2)cc2c1oc(=O)c1ccccc12	CYP2C19 inhib 57
CCOc1ccc(CCNC(=O)CCn2cccc2)cc1OCC	none
Cc1ccc(Nc2nc(=O)c3cccnc3s2)cc1	CYP2C19 inhib 94, CYP2C9 inh 82
Cc1ccc(CCNC(=O)C2CCN(C(=O)c3sccc3-n3cccc3)CC2)cc1	none
COc1ccc2nc(NC(=O)CSc3nccc(C)n3)sc2c1	none
Clc1ccccc1-c1nnc2sc(-c3ccncc3)nn12	CYP2C19 inhib 80.5
COc1cc2c(cc1OC)C1Cc3ccc(OC)c(OC)c3C[N+]1([O-])CC2 (stereo not given)	none (no result: CYP2C19 inhib, CYP2C9 act, CYP2C9 inh, CYP2C19 activ)
CC(=O)N1CCC(=NNS(=O)(=O)c2ccc(C)c([N+](=O)[O-])c2)CC1	none
Cc1ccc(Nc2nc(Cl)nc(N(C)C#N)n2)cc1	Cav3 T inh 4
FC(F)(F)c1ccc(CN2C[C@@H]3C(c4ccc(Cl)nc4)C4(c5ccccc5)CC3(C4)[C@H]2c2ccccc2)cc1 (stereo not given in full)	none (no result: CYP2C19 inhib, CYP2C9 act, CYP2C9 inh, CYP2C19 activ)
O=C(O)C1=C[C@@H](c2coc3ccccc3c2=O)C[C@@H](OCCCCO)O1	none (no result: CYP2C19 inhib, CYP2C9 act, CYP2C9 inh, CYP2C19 activ)
COc1ccccc1CNC(=O)c1c(N)n(CCCN2CCOCC2)c2nc3ccccc3nc12	none (no result: Cav3 T inh)
COc1cc(C(=O)Nc2ccc3c(c2)OCCO3)ccc1OC(C)C	CYP2C19 inhib 55.4 (no result: Cav3 T inh)
COc1ccc(CCn2nnc(-c3ccc(NC(C)=O)c(Cl)c3)n2)cc1	none (no result: CYP2C19 inhib, CYP2C9 act, CYP2C9 inh, CYP2C19 activ)
CC(=O)c1cccc(NS(=O)(=O)c2c(C)noc2C)c1	none (no result: Cav3 T inh)
Cc1noc(C)c1CN1C(=O)NC2(CCc3ccccc3C2)C1=O (stereo not given)	none (no result: CYP2C19 inhib, CYP2C9 act, CYP2C9 inh, CYP2C19 activ)
Cc1nn(C)c(C)c1S(=O)(=O)N(CC(=O)Nc1ccccn1)c1ccc(C(C)C)cc1	none (no result: CYP2C19 inhib, CYP2C9 act, CYP2C9 inh, CYP2C19 activ)
COc1ccc(Nc2nc(C)nc3c2nnn3Cc2ccccc2)cc1OC	none (no result: CYP2C19 inhib, CYP2C9 act, CYP2C9 inh, CYP2C19 activ)
C=CCOc1ccccc1/C=c1\sc2nc(=O)c(C)nn2c1=O	none (no result: CYP2C19 inhib, CYP2C9 act, CYP2C9 inh, CYP2C19 activ)
C/C(N)=C(/C#N)C(=O)CSc1nc2ccccc2[nH]1	CYP2C19 inhib 71
Cc1cccc2cc(C(c3nnnn3Cc3ccccc3)N3CCN(c4ccccc4)CC3)c(=O)[nH]c12 (stereo not given)	CYP2C9 inh 50
Cc1c(O)c(CN2CCCC2)cc2c3c(c(=O)oc12)CCC3	CYP2C9 inh 52
CCCC1(C(=O)OCC)NC(c2cc(OC)c(OC)c(OC)c2)C2C(=O)N(CC)C(=O)C21 (stereo not given)	none (no result: Cav3 T inh)
CCCC(C)C(=O)Nc1nnc(C)s1 (stereo not given)	none
O=C(CN(c1ccc(F)cc1)S(=O)(=O)c1ccc2c(c1)OCCO2)Nc1ccccc1	CYP2C9 inh 65
Cc1ccc(C)c(S(=O)(=O)N2CCC(c3nc4c(nnn4Cc4ccc(F)cc4)c(=O)[nH]3)CC2)c1	CYP2C9 inh 94
CC(Nc1cc(=O)n(C)c(=O)[nH]1)c1ccccc1 (stereo not given)	none
COC(=O)[C@H](C)NC(=O)Nc1ccc(C)c(C)c1	none
Clc1ccc2c(c1)CNc1c(ncnc1N1CCOCC1)O2	CYP2C19 inhib 99, CYP2C9 inh 56
CCc1cc(=O)oc2cc3oc(C)c(C)c3cc12	none
CC(C)(C)C1CCC(=NNS(=O)(=O)c2ccc(Br)cc2)CC1 (stereo not given)	none (no result: CYP2C19 inhib, CYP2C9 act, CYP2C9 inh, CYP2C19 activ)
CC(C)C(=O)NCCc1nc2ccccc2n1CCCOc1ccc(Cl)cc1	CYP2C19 inhib 77, CYP2C9 inh 77, Cav3 T inh -5.6
CC(C)C(c1nnnn1C1CCCCC1)N1CCCc2ccccc21 (stereo not given)	none (no result: CYP2C19 inhib, CYP2C9 act, CYP2C9 inh, CYP2C19 activ)
CC(C)N(CCO)C(=O)C(c1ccccc1)c1ccccc1	CYP2C19 inhib 90, CYP2C9 inh 59
C=CCn1c(SCc2c(Cl)cccc2Cl)nnc1-c1cccnc1	CYP2C19 inhib 53.7
COCCN1Cc2cccc(C(=O)NCc3cccnc3)c2C1=O	CYP2C19 inhib 78
O=c1[nH]c(CN2CCN(c3ccccc3Cl)CC2)nc2ccsc12	none
CCOC(=O)CNC(=O)c1cc(-c2ccc3c(c2)OCCO3)oc1C	none
Cc1ccc(C(=O)COC(=O)CCC(=O)Nc2cc(Cl)ccc2Cl)cc1[N+](=O)[O-]	none
FC(F)(F)c1cc(-c2ccco2)nc(-n2nnc3ccccc32)n1	none
COc1cccc(N2CCN(Cc3ccsc3)CC2)c1	CYP2C19 inhib 90.7, CYP2C9 inh 50.4 (no result: Cav3 T inh)
CC1=CC(C#N)(C#N)C(C#N)(C#N)C(c2ccccc2)N1 (stereo not given)	CYP2C9 inh 90
O=C(CN(Cc1ccccc1)S(=O)(=O)c1ccc2c(c1)OCCO2)Nc1ccc2c(c1)OCCO2	CYP2C9 inh 96
CC(C)NC(=O)CSc1nc2ccccc2c(=O)n1CCCOC(C)C	CYP2C9 inh 54
Cc1cc(C(=O)CSc2nnc(N)s2)c(C)n1CCc1ccc(F)cc1	CYP2C19 inhib 96, CYP2C9 inh 88
C[N+](C)(C)CCOP(=O)(O)OP(=O)([O-])OC[C@H]1O[C@@H](n2ccc(N)nc2=O)[C@H](O)[C@@H]1O	none (no result: CYP2C19 inhib, CYP2C9 act, CYP2C9 inh, CYP2C19 activ)
COc1ccc(NC(=O)C2CCCN2C(=O)Nc2ccccc2)cc1OC (stereo not given)	none (no result: CYP2C19 inhib, CYP2C9 act, CYP2C9 inh, CYP2C19 activ)
COc1ccccc1-c1nnc(SCC(=O)N2CCC(C)CC2)o1	CYP2C19 inhib 76, CYP2C9 act 3.9
CC1CCCCN1C(=O)CSc1nnc(-c2c[nH]c3ccccc23)o1 (stereo not given)	CYP2C19 inhib 79
COCCn1c(SCc2nnc(-c3ccccc3)o2)nc2sc3c(c2c1=O)CCC3	CYP2C9 inh 87
COc1ccc(C(=O)N/N=C/c2ccc3cccc(OCc4ccccc4)c3n2)cc1	none
CCOc1ccc(CCNC(=O)C2CCCN(c3nnc(-n4cccc4)s3)C2)cc1OCC (stereo not given)	CYP2C9 inh 60
CCCC(c1nnnn1CCc1ccccc1)N1CCC(C(N)=O)CC1 (stereo not given)	none (no result: CYP2C19 inhib, CYP2C9 act, CYP2C9 inh, CYP2C19 activ)
COc1ccc(S(=O)(=O)N2CCc3ccccc32)cc1C(=O)OCc1c(C)noc1C	CYP2C19 inhib 95, CYP2C9 inh 99
CCCOc1ccc(C(=O)NCCCn2ccnc2)cc1	CYP2C19 inhib 90
Cc1nccn1-c1ccc(C(F)(F)F)cc1NC=O	none
COc1ccc(CCn2c(-c3ccco3)nc3ccccc3c2=O)cc1OC	CYP2C19 inhib 95
N#CCSc1nnc(-c2ccccc2O)n1Cc1ccccc1	CYP2C19 inhib 51
CC(C)Cn1c(N)c(C(=O)COC(=O)c2ccncc2)c(=O)n(C)c1=O	CYP2C9 inh 52.6
